Assay [1] in a line: NCI Yeast Anticancer Drug Screen. Data for the rad50 strain (AID 155).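 Also: 0% = growth of vehicle-only cultures of the same strain.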 The note with it: S. cerevisiae rad50 strain growth inhibition, stronger effect = higher value. In outline: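 Cells are treated with compound, grown, and their growth is then scored against vehicle-only cultures of the same repair-deficient yeast strain.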
Assay [2] is described as follows: NCI Yeast Anticancer Drug Screen. Data for the mec2-1 strain (AID 157). The note with it: S. cerevisiae mec2-1 strain, stronger effect = higher value. In outline: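 mec2-1 yeast strain, carrying an alteration in DNA damage repair or cell cycle control, was exposed to compounds; growth inhibition was measured relative to vehicle-treated controls.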
A short description of assay [3]: NCI Yeast Anticancer Drug Screen. Data for the sgs1 mgt1 strain (AID 161).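 Also: 0% = growth of cultures given vehicle only.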 The note with it: S. cerevisiae sgs1 mgt1 strain, stronger effect = higher value. In outline: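 Percent growth inhibition was derived by comparing compound-exposed mutant yeast with vehicle-exposed cultures. The strain carries alterations in DNA damage repair.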
A short description of assay [4]: NCI Yeast Anticancer Drug Screen. Data for the bub3 strain (AID 167). The note with it: S. cerevisiae bub3 mutant strain, stronger effect = higher value. In outline: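 Part of a panel of yeast mutants defective in DNA damage repair or cell cycle regulation. Each strain is grown with compound, and inhibition is calculated relative to solvent-treated cultures.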
Assay [5] is described as follows: NCI Yeast Anticancer Drug Screen. Data for the mlh1 rad18 strain (AID 175). The conditions noted are these: S. cerevisiae mlh1 rad18 strain growth inhibition, stronger effect = higher value. The method in brief: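 Growth inhibition of the yeast strain was measured after compound exposure and expressed relative to vehicle-treated controls. The strain carries defined defects in DNA damage repair.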

Assay [6] can be described thus: NCI Yeast Anticancer Drug Screen. Data for the cln2 rad14 strain (AID 165).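 Also: 0% = growth equal to vehicle treated cultures.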 The note with it: S. cerevisiae cln2 rad14 strain, stronger effect = higher value. The method in brief: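 Yeast carrying cln2 and rad14 alterations (cell cycle control and DNA damage repair) were exposed to compounds. Growth inhibition was measured against vehicle-treated controls.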
The mark [7] stands for this setting: at 5.0 µM (retest, dose inferred, filed as 0.5).
Setting [8] is: at 50.0 µM (retest, dose inferred, filed as 5.0).

These results are taken from PubChem BioAssay (NCI).

The panel holds about 79,000 compounds, 15% with a hit somewhere; the sample as a whole holds those more often. Unmarked numbers belong to inactive results. Active and inactive are the calls of the source. Rule as the data show it: active = growth inhibition above about 70%; inactive = the rest.

In the case of `COc1ccc(C2CN(C(=O)c3ccccc3)N=C(c3ccccc3)O2)cc1` (stereo unspecified), the growth inhibition in assay [1] (setting [7]) is -1%; in assay [1] (setting [8]), -16%; in assay [1] (at 50.0 µM), 93.7% (active); in assay [2] (setting [7]), -8%; in assay [2] (setting [8]), 1%; in assay [2] (at 50.0 µM), 93.2% (active). Further, the growth inhibition in assay [3] (setting [7]) was 1%; in assay [3] (setting [8]), -46%; in assay [3] (at 50.0 µM) it was 93.7% (active); in assay [4] (setting [7]), -4%; in assay [4] (setting [8]), -67%; in assay [4] (at 50.0 µM), 90% (active). The growth inhibition in assay [5] (setting [7]) was -6%; in assay [5] (setting [8]), -6%; in assay [5] (at 50.0 µM), 95% (active).

As for `CCCCN(CC(O)c1ccc(Cl)cc1)c1ccccc1` (stereo unspecified), the growth inhibition is -1% in assay [1] (setting [7]); 99% (active) in assay [1] (setting [8]); 98.8% (active) in assay [1] (at 50.0 µM); -2% in assay [2] (setting [7]); 99% (active) in assay [2] (setting [8]); 98.8% (active) in assay [2] (at 50.0 µM). Moreover, the growth inhibition in assay [3] (setting [7]) was -6%; in assay [3] (setting [8]), 98% (active); in assay [3] (at 50.0 µM) it was 98.8% (active); in assay [6] (setting [7]) it was 1%; in assay [6] (setting [8]), 93% (active); in assay [6] (at 50.0 µM), 98.5% (active). In addition, the growth inhibition in assay [5] (setting [7]) is 1%; in assay [5] (setting [8]) it was 99% (active); in assay [5] (at 50.0 µM), 96.7% (active).

Turning to `CC1(C)OC(=O)C(=NNc2ccccc2[N+](=O)[O-])C(=O)O1`, the growth inhibition in assay [1] (setting [7]) is 5%; in assay [1] (setting [8]), 4%; in assay [1] (at 50.0 µM), -6.9%; in assay [2] (setting [7]), 2%; in assay [2] (setting [8]), 19%; in assay [2] (at 50.0 µM) it was 5.75%. In addition, the growth inhibition is 2% in assay [3] (setting [7]); 16% in assay [3] (setting [8]); 1.25% in assay [3] (at 50.0 µM); 3% in assay [4] (setting [7]); 21% in assay [4] (setting [8]); 21.5% in assay [4] (at 50.0 µM). The growth inhibition in assay [5] (setting [7]) was 2%; in assay [5] (setting [8]) it was 7%; in assay [5] (at 50.0 µM), 18.1%.

For the molecule `O/N=C1/C(=C/c2ccc(Cl)c(Cl)c2)CCCC1C(NO)c1ccc(Cl)c(Cl)c1` (stereo unspecified), the growth inhibition in assay [1] (setting [7]) was 17%; in assay [1] (setting [8]), 96% (active); in assay [1] (at 50.0 µM), 64%; in assay [2] (setting [7]), -1%; in assay [2] (setting [8]), 98% (active); in assay [2] (at 50.0 µM) it was 1.9%. The growth inhibition was 2% in assay [3] (setting [7]); 96% (active) in assay [3] (setting [8]); 25.2% in assay [3] (at 50.0 µM); -6% in assay [6] (setting [7]); 97% (active) in assay [6] (setting [8]); -14.8% in assay [6] (at 50.0 µM). In addition, the figures for the growth inhibition in assay [5] (setting [7]), in assay [5] (setting [8]) and in assay [5] (at 50.0 µM) were 1%, 97% (active) and 79% (active), respectively.

`C[CH2][Sn]([CH2]C)([O]C(=O)c1cc(OC)c(OC)c(OC)c1)[O][Sn]([CH2]C)([CH2]C)[O]C(=O)c1cc(OC)c(OC)c(OC)c1`: the growth inhibition in assay [1] (setting [7]) is 33%; in assay [1] (setting [8]), 79% (active); in assay [1] (at 50.0 µM), 1.2%; in assay [2] (setting [7]), 30%; in assay [2] (setting [8]) it was 91% (active); in assay [2] (at 50.0 µM) it was 12.7%. Besides, the growth inhibition was 8% in assay [6] (setting [7]); 61% in assay [6] (setting [8]); 21.9% in assay [6] (at 50.0 µM); 36% in assay [4] (setting [7]); 94% (active) in assay [4] (setting [8]); 9.15% in assay [4] (at 50.0 µM). Besides, the growth inhibition in assay [5] (setting [7]) is 27%; in assay [5] (setting [8]), 85% (active); in assay [5] (at 50.0 µM), 61%.

Take `O=C1C(Br)=C(Sc2ccc([N+](=O)[O-])cc2)C(=O)c2ccccc21`: the growth inhibition in assay [1] (setting [7]) was 56%; in assay [1] (setting [8]), 90% (active); in assay [1] (at 50.0 µM), 93.5% (active); in assay [2] (setting [7]), 64%; in assay [2] (setting [8]) it was 94% (active); in assay [2] (at 50.0 µM), 96.7% (active). The growth inhibition in assay [3] (setting [7]) is 51%; in assay [3] (setting [8]), 96% (active); in assay [3] (at 50.0 µM) it was 96.6% (active); in assay [4] (setting [7]), 65%; in assay [4] (setting [8]), 96% (active); in assay [4] (at 50.0 µM) it was 96.6% (active). Also, the growth inhibition in assay [5] (setting [7]) was 33%; in assay [5] (setting [8]), 92% (active); in assay [5] (at 50.0 µM) it was 97% (active).

Turning to `CC(C)(C)C1=CC(N2CCCCC2)(C(C)(C)C)C=C(C(C)(C)C)C1=O`, the growth inhibition in assay [1] (setting [7]) is 0%; in assay [1] (setting [8]) it was 55%; in assay [1] (at 50.0 µM), 93.8% (active); in assay [2] (setting [7]) it was -2%; in assay [2] (setting [8]), 64%; in assay [2] (at 50.0 µM), 91.8% (active). Besides, the growth inhibition is 3% in assay [3] (setting [7]); 77% (active) in assay [3] (setting [8]); 95.3% (active) in assay [3] (at 50.0 µM); -6% in assay [4] (setting [7]); 35% in assay [4] (setting [8]); 81.2% (active) in assay [4] (at 50.0 µM). In addition, the growth inhibition in assay [5] (setting [7]) was 0%; in assay [5] (setting [8]) it was 73% (active); in assay [5] (at 50.0 µM), 94.8% (active).

Consider `C=C1C(=O)OC(C)(C)C1c1ccc(Cl)c(Cl)c1` (stereo unspecified), for which the growth inhibition in assay [1] (setting [7]) was 25%; in assay [1] (setting [8]), 99% (active); in assay [1] (at 50.0 µM), 99.5% (active); in assay [2] (setting [7]) it was 35%; in assay [2] (setting [8]) it was 99% (active); in assay [2] (at 50.0 µM), 99.8% (active). The growth inhibition in assay [3] (setting [7]) was 39%; in assay [3] (setting [8]) it was 99% (active); in assay [3] (at 50.0 µM) it was 99.8% (active); in assay [6] (setting [7]), 18%; in assay [6] (setting [8]) it was 97% (active); in assay [6] (at 50.0 µM), 99.2% (active). In addition, the growth inhibition is 37% in assay [4] (setting [7]); 99% (active) in assay [4] (setting [8]); 99.5% (active) in assay [4] (at 50.0 µM); 38% in assay [5] (setting [7]); 98% (active) in assay [5] (setting [8]); 99.7% (active) in assay [5] (at 50.0 µM).

In the case of `OCCc1ccc(-n2cnc3c(Nc4ccc(Cl)cc4)ncnc32)cc1`, the growth inhibition in assay [1] (setting [7]) was -3%; in assay [1] (setting [8]), 95% (active); in assay [1] (at 50.0 µM), 47.2%; in assay [2] (setting [7]), -4%; in assay [2] (setting [8]) it was 95% (active); in assay [2] (at 50.0 µM) it was 43%. Besides, the growth inhibition was -4% in assay [3] (setting [7]); 91% (active) in assay [3] (setting [8]); 44.8% in assay [3] (at 50.0 µM); -18% in assay [6] (setting [7]); 94% (active) in assay [6] (setting [8]); 17.8% in assay [6] (at 50.0 µM). Further, the growth inhibition is 7% in assay [4] (setting [7]); 96% (active) in assay [4] (setting [8]); 83.8% (active) in assay [4] (at 50.0 µM); 3% in assay [5] (setting [7]); 95% (active) in assay [5] (setting [8]); 47% in assay [5] (at 50.0 µM).

In the case of `O=C1/C(=C\c2ccc([N+](=O)[O-])o2)Oc2cc(O)ccc21`, the growth inhibition was 97% (active) in assay [1] (setting [7]); 96% (active) in assay [1] (setting [8]); 95.2% (active) in assay [1] (at 50.0 µM); 97% (active) in assay [2] (setting [7]); 97% (active) in assay [2] (setting [8]); 91.8% (active) in assay [2] (at 50.0 µM). Also, the growth inhibition in assay [6] (setting [7]) is 98% (active); in assay [6] (setting [8]) it was 98% (active); in assay [6] (at 50.0 µM), 93.6% (active); in assay [4] (setting [7]) it was 75% (active); in assay [4] (setting [8]) it was 90% (active); in assay [4] (at 50.0 µM), 41.5%. Besides, the growth inhibition in assay [5] (setting [7]) was 97% (active); in assay [5] (setting [8]), 98% (active); in assay [5] (at 50.0 µM), 95.7% (active).
